C diff growth – blocks growth of Clostridium difficile | Clostridium difficile clinical isolate growth, OD600, 24 h; stronger effect = lower value | 86,000 tested, 0.25% active | growth activity, negative = inhibition, % at 16 µg/mL (by protocol);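 active = mean growth activity at or below -80% and every replicate also at or below -80%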;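 also: 0% = DMSO wells and -100% = levofloxacin 16 µg/mL wells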
Pf Dd2 inh – inhibitors of Plasmodium falciparum Dd2 growth. AID 1159554. 94,000 tested, 2.3% active. activity change, % at 10 µM. P. falciparum Dd2 growth, SYBR Green, 72 h; stronger effect = lower value; in the data active = activity change below about -80%
T cruzi growth-1 – T. cruzi proliferation inhibition. AID 624255. 77,000 tested, 5.9% active. inhibition, % at 8.34 µM. T. cruzi beta-gal in NIH3T3, GalScreen luminescence, 90 h;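 active = mean inhibition above about 93%, with at least 55% of replicates each passing it, limit read from the data, passing the limit was not always enough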
T cruzi growth-2 – Trypanosoma cruzi proliferation inhibition; shares compounds with T cruzi growth-1; T. cruzi beta-gal in NIH3T3, GalScreen luminescence, 90 h; 5,600 tested, 72% active; inhibition, % at 8.35 µM;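 active = mean replicate inhibition above about 95% and at least 55% of replicates individually reaching it, limit read from the data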
T cruzi growth-3 – inhibitors of T. cruzi proliferation | shares compounds with T cruzi growth-1 | T. cruzi beta-gal in NIH3T3, GalScreen luminescence, 90 h | inhibition, % at 2.09 µM | 5,600 tested, 21% active;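 active = mean inhibition above about 95%, with at least 55% of replicates also reaching it, limit read from the data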;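 also: plate controls were neutral control median for no effect and positive control median for full effect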
3T3 cytotox – NIH/3T3 (mouse) viability loss; NIH/3T3 viability, CellTiter-Glo ATP luminescence, 90 h; cytotoxicity (signal decrease), % at 8.35 µM; shares compounds with T cruzi growth-1; 5,600 tested, 14% active;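 active = mean signal decrease across replicates above about 35% based on untreated-well scatter, with enough replicates individually passing, limit read from the data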;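 also: 0% = median of neutral control wells and 100% = median of positive control wells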
NIH3T3 tox 2 – kills mouse NIH/3T3 fibroblasts; shares compounds with T cruzi growth-1; inhibition, % at 24.9 µM; 5,600 tested, 56% active; NIH/3T3 viability, CellTiter-Glo ATP luminescence, 90 h;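 active = mean loss of cell viability signal at or above a set limit, and enough replicates individually reaching it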;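 also: 0% = median of neutral control wells and 100% = median of positive control wells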
* hit, by the source's call; ? = inconclusive; . = no result shown; ! = not active in a repeat. Shown are actives, neighbours in structure and some others; about 6.8% of the full set was active somewhere.

SMILES | C diff growth | Pf Dd2 inh | T cruzi growth-1 | T cruzi growth-2 | T cruzi growth-3 | 3T3 cytotox | NIH3T3 tox 2
CN(C)CC(=O)Nc1ccc2c(c1)[C@@H]1C[C@H](CC(=O)N3CCCCC3)O[C@@H](CO)[C@@H]1O2 | -1 | 17 | -79 | . | . | . | .
COc1ccccc1CNC(=O)C[C@@H]1C[C@@H]2c3cc(NC(=O)NC4CCCC4)ccc3O[C@@H]2[C@@H](CO)O1 | 2 | -8 | 111* | 85 | 1 | -21 | -1
CN(C)C(=O)c1cccc(-c2ccc3c(c2)[C@H]2[C@H](CCN2C(=O)C2CCCC2)[C@H](CO)N3)c1 | -2 | -75 | . | . | . | . | .
OC[C@@H]1[C@H](c2ccc(/C=C/c3ccccc3)cc2)[C@H]2CN(CCC(F)(F)F)CCCCN12 | 41 | -75 | 101* | 79 | 107* | 73* | 105*
CC(=O)N(C)C[C@@H]1Oc2cc(C#Cc3cccnc3)ccc2S(=O)(=O)N([C@@H](C)CO)C[C@@H]1C | -2 | 9 | 39 | . | . | . | .
Cc1noc(C)c1NC(=O)Nc1ccc2c(c1)C(=O)N([C@@H](C)CO)C[C@H](C)[C@@H](CN(C)C(=O)C1CCCCC1)OCCCC[C@H](C)O2 | 7 | -23 | 54 | . | . | . | .
C[C@H](CO)N1C[C@H](C)[C@H](CN(C)Cc2ccc(Cl)c(Cl)c2)Oc2ccc(NC(=O)CCCCCC(=O)Nc3ccccc3N)cc2CC1=O | 11 | -61 | 86 | . | . | . | .
C[C@@H]1CN([C@H](C)CO)C(=O)c2cc(NC(=O)NC3CCCCC3)ccc2O[C@H]1CN(C)Cc1ccc2c(c1)OCO2 | 4 | -3 | -24 | . | . | . | .
Cc1noc(C)c1NC(=O)N(C)C[C@H]1Oc2ccc(NC(=O)CCC(F)(F)F)cc2C(=O)N([C@H](C)CO)C[C@H]1C | -1 | 2 | -28 | . | . | . | .
N#C[C@@H]1[C@@H](c2ccc(C3=CCCC3)cc2)[C@@H](CO)N1c1nc(-c2ccccc2)cs1 | -9 | 6 | 108* | 96* | 40 | 6 | 13
CC(C)C#Cc1ccc2c(c1)O[C@@H](CN(C)C(=O)c1ccccc1)[C@H](C)CN([C@H](C)CO)S2(=O)=O | -8 | -76 | 99* | 104* | 46 | 46* | 39*
O=C(C[C@@H]1C=C[C@H](NC(=O)C2CCOCC2)[C@H](CO)O1)Nc1ccccc1 | -3 | 18 | . | . | . | . | .
C[C@@H]1CN([C@@H](C)CO)C(=O)c2cccc(NC(=O)Nc3cccc4ccccc34)c2O[C@H]1CN(C)C(=O)Nc1ccccc1 | -1 | -75 | 40 | . | . | . | .
Cc1ccc(S(=O)(=O)N(C)C[C@H]2Oc3c(NC(=O)Nc4ccc(C(F)(F)F)cc4)cccc3C(=O)N([C@H](C)CO)C[C@@H]2C)cc1 | 10 | -63 | 85 | . | . | . | .
CO[C@H](CN(C)S(=O)(=O)c1ccc(Cl)cc1)[C@H](C)CN(Cc1ccccc1Cl)[C@@H](C)CO | . | -25 | 77 | . | . | . | .
C[C@H](CO)N1C[C@H](C)[C@H](CN(C)C(=O)C2CCCCC2)OCCCC[C@H](C)Oc2ccc(NS(=O)(=O)c3cccs3)cc2C1=O | 10 | -47 | 115* | 82 | 45 | 7 | 10
O=C(C1CCCC1)N1CCCCN2[C@@H](CO)[C@@H](c3ccc(-c4cccc(F)c4)cc3)[C@@H]2C1 | 21 | -35 | 78 | . | . | . | .
CC(C)(C)[S@@](=O)N1Cc2cc(C(=O)N3CCOCC3)nc(-c3cccc(Br)c3)c2[C@H]1CCO | 3 | 20 | . | . | . | . | .
O=C(Nc1ccccc1F)N1CCCCN2[C@H](CO)[C@@H](c3ccc(-c4cccnc4)cc3)[C@@H]2C1 | -7 | 7 | 55 | . | . | . | .
COCC(=O)N1CC[C@@H]2[C@H]1c1cc(C#Cc3ccc(OC)cc3)ccc1N[C@@H]2CO | -20 | -18 | 42 | . | . | . | .
C[C@@H]1CN([C@@H](C)CO)C(=O)c2ccccc2-c2ccccc2CO[C@H]1CN(C)C(=O)Cc1ccccc1 | -8 | 1 | 90 | . | . | . | .
Cc1noc(C)c1NC(=O)N(C)C[C@@H]1Oc2ccc(NC(=O)CCN3CCOCC3)cc2C(=O)N([C@H](C)CO)C[C@@H]1C | -6 | 8 | 85 | . | . | . | .
CCNC(=O)[C@@H]1[C@@H](CO)[C@@H]2Cn3c(ccc(-c4ccccc4)c3=O)[C@H]1N2C(=O)C1CC1 | -1 | 15 | 3 | . | . | . | .
CCCC#Cc1ccc2c(c1)O[C@H](CN(C)S(=O)(=O)c1cccc(OC)c1)[C@H](C)CN([C@@H](C)CO)S2(=O)=O | . | -20 | . | . | . | . | .
O=C(Nc1ccc(F)cc1)N1CCCCN2[C@H](C1)[C@H](c1ccc(C#CC3CC3)cc1)[C@@H]2CO | 43 | -47 | 122* | 100* | 34 | 26 | 23
SMILES | C diff growth | Pf Dd2 inh | T cruzi growth-1 | T cruzi growth-2 | T cruzi growth-3 | 3T3 cytotox | NIH3T3 tox 2
N#C[C@H]1[C@H](c2ccc(C#Cc3ccc(F)cc3)cc2)[C@H](CO)N1C(=O)C1CC1 | -16 | -29 | 114* | 102* | 76 | -13 | 80*
C[C@H](CO)N1C[C@H](C)[C@H](CN(C)C(=O)Nc2ccc(C(F)(F)F)cc2)OCCCC[C@H](C)Oc2ccc(NS(=O)(=O)c3ccc(F)cc3)cc2C1=O | 1 | -33 | 89 | . | . | . | .
O=S(=O)(c1ccccc1)N1CCCCN2[C@H](CO)[C@H](c3ccc(C#Cc4cccnc4)cc3)[C@@H]2C1 | 4 | -63 | 102* | 107* | 68 | 8 | 35*
C[C@@H]1CN([C@@H](C)CO)C(=O)c2cc(NC(=O)CCC(F)(F)F)ccc2O[C@H]1CN(C)C(=O)Nc1cccc2ccccc12 | -4 | -7 | 27 | . | . | . | .
O=C(N[C@@H]1CC[C@H](CCn2cc(Cc3ccccc3)nn2)O[C@@H]1CO)c1ccccn1 | -4 | -33 | 48 | . | . | . | .
CC(C)CC#Cc1ccc2c(c1)O[C@H](CN(C)S(=O)(=O)c1cccc(F)c1)[C@H](C)CN([C@@H](C)CO)S2(=O)=O | 7 | -54 | 118* | 88 | 100* | 13 | 60*
C[C@@H]1CN([C@@H](C)CO)C(=O)c2cccc(NC(=O)c3ccc(-c4nccs4)cc3)c2O[C@@H]1CN(C)C(=O)Nc1ccc(C(F)(F)F)cc1 | . | -70 | ? | 108* | 91 | 26 | 98*
C[C@@H]1CN([C@H](C)CO)S(=O)(=O)c2ccc(C#CC3CC3)cc2O[C@H]1CN(C)C(=O)c1cccc(F)c1 | 23 | -46 | . | . | . | . | .
CN1C(=O)c2cc(NC(=O)c3ccc(F)c(F)c3)ccc2OC[C@H]2O[C@@H](CC(=O)N[C@H]3CCN(Cc4ccccc4)C3)CC[C@@H]21 | 4 | . | 94 | . | . | . | .

Screens (PubChem)
